Source: publication PMC8384837, “Expanding the binding specificity for RNA recognition by a PUF domain”
Where a chain is given by its changes, count along the chain named.

What was measured:
Experiment in all cases: yeast three-hybrid, YBZ-1, SC-Leu-His + 0.5 mM 3-AT, 4 days
Conditions in all cases: tags: N-Gal4 AD-HA kept; label: inside an RPR1-promoter hybrid RNA with tandem MS2 sites; ssRNA
PUM1 PUF domain R5-RGC = PUM1 PUF domain R5-RGC (Homo sapiens, UniProt Q14671 828-1176, C1007R;R1008G;Q1011C)
In short: (§1)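 Matching RNA elements and Pumilio-1 PUF domain libraries, randomized at the three base-contacting residues of every repeat, were co-expressed from a centromeric plasmid in strain YBZ-1 (LexA–MS2 coat fusion, HIS3 reporter). The repeat regions were PCR-amplified and Illumina-sequenced from cells grown four days on SC-Leu (input) or SC-Leu-His + 0.5 mM 3-AT (selection). The interaction score is the log change in variant frequency from input to selection. It is computed in log2, with a pseudocount of 1 for absent variants.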

PUM1 PUF domain R5-RSP = PUM1 PUF domain R5-RSP (Homo sapiens, UniProt Q14671 828-1176, C1007R;R1008S;Q1011P)
In short: as §1

PUM1 PUF domain R5-RQN = PUM1 PUF domain R5-RQN (Homo sapiens, UniProt Q14671 828-1176, C1007R;R1008Q;Q1011N)
In short: as §1

PUM1 PUF domain R3-GPR = PUM1 PUF domain R3-GPR (Homo sapiens, UniProt Q14671 828-1176, C935G;R936P;Q939R)
Chain of PUM1 PUF domain R3-GPR (Q14671 828-1176 C935G/R936P/Q939R): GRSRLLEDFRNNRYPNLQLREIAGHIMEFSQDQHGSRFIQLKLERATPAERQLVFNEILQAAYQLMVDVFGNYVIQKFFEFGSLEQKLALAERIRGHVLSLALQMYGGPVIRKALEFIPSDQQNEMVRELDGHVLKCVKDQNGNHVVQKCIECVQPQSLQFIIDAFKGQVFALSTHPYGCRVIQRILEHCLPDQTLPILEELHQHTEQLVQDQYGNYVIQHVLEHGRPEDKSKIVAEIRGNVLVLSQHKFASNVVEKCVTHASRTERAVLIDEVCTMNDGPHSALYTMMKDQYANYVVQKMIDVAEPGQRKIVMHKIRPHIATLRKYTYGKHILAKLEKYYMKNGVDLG
In short: as §1

PUM1 PUF domain R3-IWG = PUM1 PUF domain R3-IWG (Homo sapiens, UniProt Q14671 828-1176, C935I;R936W;Q939G)
Chain of PUM1 PUF domain R3-IWG (Q14671 828-1176 C935I/R936W/Q939G): as the sequence (Q14671 828-1176 C935G/R936P/Q939R) above, with G108I, P109W, R112G counted along it
In short: as §1

PUM1 PUF domain R3-VRG = PUM1 PUF domain R3-VRG (Homo sapiens, UniProt Q14671 828-1176, C935V;Q939G)
In short: as §1

PUM1 PUF domain R6-NWL = target: T1, PUM1 PUF domain R6-NWL (Homo sapiens, UniProt Q14671 828-1176, Y1044W;Q1047L)
T1 sequence: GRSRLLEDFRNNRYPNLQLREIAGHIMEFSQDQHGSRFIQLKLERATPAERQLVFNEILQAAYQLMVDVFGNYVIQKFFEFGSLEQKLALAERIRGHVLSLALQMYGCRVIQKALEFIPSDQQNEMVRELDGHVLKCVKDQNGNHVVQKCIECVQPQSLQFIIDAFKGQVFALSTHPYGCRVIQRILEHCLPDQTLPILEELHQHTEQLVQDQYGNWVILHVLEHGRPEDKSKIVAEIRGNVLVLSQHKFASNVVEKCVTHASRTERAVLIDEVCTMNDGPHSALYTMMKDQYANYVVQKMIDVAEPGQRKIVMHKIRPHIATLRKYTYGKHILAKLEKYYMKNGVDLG
In short: as §1

PUM1 PUF domain R6-VYR = target: T2, PUM1 PUF domain R6-VYR (Homo sapiens, UniProt Q14671 828-1176, N1043V;Q1047R)
T2 sequence: T1 sequence with N216V, W217Y, L220R
In short: as §1

PUM1 PUF domain R7-RRN = PUM1 PUF domain R7-RRN (Homo sapiens, UniProt Q14671 828-1176, S1079R;N1080R;E1083N)
In short: as §1

PUM1 PUF domain R7-GNR = PUM1 PUF domain R7-GNR (Homo sapiens, UniProt Q14671 828-1176, S1079G;E1083R)
In short: as §1

PUM1 PUF domain R1-QCR = PUM1 PUF domain R1-QCR (Homo sapiens, UniProt Q14671 828-1176, S863Q;R864C;Q867R)
In short: as §1

PUM1 PUF domain R1-SYK = PUM1 PUF domain R1-SYK (Homo sapiens, UniProt Q14671 828-1176, R864Y;Q867K)
In short: as §1

PUM1 PUF domain R2-VWW = PUM1 PUF domain R2-VWW (Homo sapiens, UniProt Q14671 828-1176, N899V;Y900W;Q903W)
In short: as §1

PUM1 PUF domain R2-FWW = PUM1 PUF domain R2-FWW (Homo sapiens, UniProt Q14671 828-1176, N899F;Y900W;Q903W)
In short: as §1

PUM1 PUF domain R6-SHR = target: T3, PUM1 PUF domain R6-SHR (Homo sapiens, UniProt Q14671 828-1176, N1043S;Y1044H;Q1047R)
T3 sequence: T1 sequence with N216S, W217H, L220R
In short: as §1

PUM1 PUF domain R6-HWW = target: T4, PUM1 PUF domain R6-HWW (Homo sapiens, UniProt Q14671 828-1176, N1043H;Y1044W;Q1047W)
T4 sequence: T1 sequence with N216H, L220W
In short: as §1

PUM1 PUF domain R5-IYM = PUM1 PUF domain R5-IYM (Homo sapiens, UniProt Q14671 828-1176, C1007I;R1008Y;Q1011M)
In short: as §1

PUM1 PUF domain R3-DFV = PUM1 PUF domain R3-DFV (Homo sapiens, UniProt Q14671 828-1176, C935D;R936F;Q939V)
In short: as §1

PUM1 PUF domain R3-SCY = PUM1 PUF domain R3-SCY (Homo sapiens, UniProt Q14671 828-1176, C935S;R936C;Q939Y)
In short: as §1

PUM1 PUF domain R6-DYQ = target: T5, PUM1 PUF domain R6-DYQ (Homo sapiens, UniProt Q14671 828-1176, N1043D)
T5 sequence: T1 sequence with N216D, W217Y, L220Q
In short: as §1

## GGCUAGAACUAGUGGAUCCCCCGGCGCCCGGCGGCUCGAGCCCGGGUAAGUGUUAAUAGUCUGCAUGCCGCCGGGCGCCAUGCCUGCAGGUCGACUCUAGAAAACAUG
PUM1 PUF domain R5-RGC
  binding signal: 3.22 log2 enrichment (interaction score)
PUM1 PUF domain R5-RSP
  binding signal: 1.1 log2 enrichment (interaction score)

## GGCUAGAACUAGUGGAUCCCCCGGCGCCCGGCGGCUCGAGCCCGGGUAAGUGUCAAUAGUCUGCAUGCCGCCGGGCGCCAUGCCUGCAGGUCGACUCUAGAAAACAUG
PUM1 PUF domain R5-RQN
  binding signal: 4.58 log2 enrichment (interaction score)
PUM1 PUF domain R5-RGC
  binding signal: 1.32 log2 enrichment (interaction score)
PUM1 PUF domain R5-RSP
  binding signal: 2.36 log2 enrichment (interaction score)

## GGCUAGAACUAGUGGAUCCCCCGGCGCCCGGCGGCUCGAGCCCGGGUAAGUGUAAGUAGUCUGCAUGCCGCCGGGCGCCAUGCCUGCAGGUCGACUCUAGAAAACAUG
PUM1 PUF domain R3-GPR
  binding signal: 1.82 log2 enrichment (interaction score)
PUM1 PUF domain R3-IWG
  binding signal: 5.3 log2 enrichment (interaction score)
PUM1 PUF domain R3-VRG
  binding signal: 0.46 log2 enrichment (interaction score)

## GGCUAGAACUAGUGGAUCCCCCGGCGCCCGGCGGCUCGAGCCCGGGUAAGUGAAAAUAGUCUGCAUGCCGCCGGGCGCCAUGCCUGCAGGUCGACUCUAGAAAACAUG
PUM1 PUF domain R6-NWL
  binding signal: 2.34 log2 enrichment (interaction score)
PUM1 PUF domain R6-VYR
  binding signal: 6.09 log2 enrichment (interaction score)

## GGCUAGAACUAGUGGAUCCCCCGGCGCCCGGCGGCUCGAGCCCGGGUAAGUUUAAAUAGUCUGCAUGCCGCCGGGCGCCAUGCCUGCAGGUCGACUCUAGAAAACAUG
PUM1 PUF domain R7-RRN
  binding signal: 4.89 log2 enrichment (interaction score)
PUM1 PUF domain R7-GNR
  binding signal: 2.05 log2 enrichment (interaction score)

## GGCUAGAACUAGUGGAUCCCCCGGCGCCCGGCGGCUCGAGCCCGGGUAAGUGUAAAUCGUCUGCAUGCCGCCGGGCGCCAUGCCUGCAGGUCGACUCUAGAAAACAUG
PUM1 PUF domain R1-QCR
  binding signal: 2.48 log2 enrichment (interaction score)
PUM1 PUF domain R1-SYK
  binding signal: 2.72 log2 enrichment (interaction score)

## GGCUAGAACUAGUGGAUCCCCCGGCGCCCGGCGGCUCGAGCCCGGGUAAGUGUAAAAAGUCUGCAUGCCGCCGGGCGCCAUGCCUGCAGGUCGACUCUAGAAAACAUG
PUM1 PUF domain R2-VWW
  binding signal: 2.5 log2 enrichment (interaction score)
PUM1 PUF domain R2-FWW
  binding signal: 4.3 log2 enrichment (interaction score)

## GGCUAGAACUAGUGGAUCCCCCGGCGCCCGGCGGCUCGAGCCCGGGUAAGUGCAAAUAGUCUGCAUGCCGCCGGGCGCCAUGCCUGCAGGUCGACUCUAGAAAACAUG
PUM1 PUF domain R6-SHR
  binding signal: 5.39 log2 enrichment (interaction score)

## GGCUAGAACUAGUGGAUCCCCCGGCGCCCGGCGGCUCGAGCCCGGGUAAGUGUAAAUAGUCUGCAUGCCGCCGGGCGCCAUGCCUGCAGGUCGACUCUAGAAAACAUG
PUM1 PUF domain R6-HWW
  binding signal: 4.93 log2 enrichment (interaction score)
PUM1 PUF domain R6-NWL
  binding signal: 5.32 log2 enrichment (interaction score)
PUM1 PUF domain R3-GPR
  binding signal: 0.81 log2 enrichment (interaction score)
PUM1 PUF domain R3-IWG
  binding signal: 5.45 log2 enrichment (interaction score)
PUM1 PUF domain R5-IYM
  binding signal: 3.85 log2 enrichment (interaction score)
PUM1 PUF domain R6-SHR
  binding signal: 4.81 log2 enrichment (interaction score)
PUM1 PUF domain R3-VRG
  binding signal: 3.39 log2 enrichment (interaction score)
PUM1 PUF domain R3-DFV
  binding signal: 5.54 log2 enrichment (interaction score)
PUM1 PUF domain R3-SCY
  binding signal: 3.56 log2 enrichment (interaction score)
PUM1 PUF domain R6-DYQ
  binding signal: 6.54 log2 enrichment (interaction score)
PUM1 PUF domain R6-VYR
  binding signal: 2.97 log2 enrichment (interaction score)

## GGCUAGAACUAGUGGAUCCCCCGGCGCCCGGCGGCUCGAGCCCGGGUAAGUGUGAAUAGUCUGCAUGCCGCCGGGCGCCAUGCCUGCAGGUCGACUCUAGAAAACAUG
PUM1 PUF domain R5-RQN
  binding signal: 1.54 log2 enrichment (interaction score)

## GGCUAGAACUAGUGGAUCCCCCGGCGCCCGGCGGCUCGAGCCCGGGUAAGUGUAAAUUGUCUGCAUGCCGCCGGGCGCCAUGCCUGCAGGUCGACUCUAGAAAACAUG
PUM1 PUF domain R1-QCR
  binding signal: 1.4 log2 enrichment (interaction score)

## GGCUAGAACUAGUGGAUCCCCCGGCGCCCGGCGGCUCGAGCCCGGGUAAGUCUAAAUAGUCUGCAUGCCGCCGGGCGCCAUGCCUGCAGGUCGACUCUAGAAAACAUG
PUM1 PUF domain R7-RRN
  binding signal: 3.94 log2 enrichment (interaction score)

## GGCUAGAACUAGUGGAUCCCCCGGCGCCCGGCGGCUCGAGCCCGGGUAAGUGUAAUUAGUCUGCAUGCCGCCGGGCGCCAUGCCUGCAGGUCGACUCUAGAAAACAUG
PUM1 PUF domain R3-GPR
  binding signal: 3.57 log2 enrichment (interaction score)
PUM1 PUF domain R3-IWG
  binding signal: 3.86 log2 enrichment (interaction score)

## GGCUAGAACUAGUGGAUCCCCCGGCGCCCGGCGGCUCGAGCCCGGGUAAGUGUAACUAGUCUGCAUGCCGCCGGGCGCCAUGCCUGCAGGUCGACUCUAGAAAACAUG
PUM1 PUF domain R3-GPR
  binding signal: 1.8 log2 enrichment (interaction score)
